Screens deposited in PubChem BioAssay by National Center for Advancing Translational Sciences (NCATS).
HT1080-NT tox = kills 2HG-producing HT-1080-NT fibrosarcoma cells; HT-1080-NT fibrosarcoma viability, CellTiter-Glo ATP luminescence, 48 h; Potency, µM (titrated, usually from 46.1 µM), without a hit: top-dose activity, negative = less viability, actives largely listed as cytotoxic; 1.6% of 360,000 active;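 also: NT is the 2HG producing partner of a matched IDH1 knockdown line; potency is read from the fitted curve at half-maximal effect; 0% = DMSO-treated cells and -100% = media-only wells without cells; nearly all actives have a fitted effect of over 55% in size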
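Viability by CellTiter-Glo luminescence after 48 h compound exposure at 37C of HT-1080-NT cells (750/well, RPMI, 5% FBS). % activity scaled between DMSO wells and medium-only wells, then curve-fitted and categorized by curve class.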
DT40 TDP1 CPT = DT40-hTDP1 cell growth loss with CPT; Potency, µM (series often up to 46.2 µM), without a hit: at the highest dose activity change, negative = growth inhibition, most hits filed as inhibitors; 12% of 420,000 active; chicken DT40 Tdp1-/-;hTDP1 cells + 20 nM CPT, ATP luminescence, 48 h; also: potency is read from the fitted curve at half-maximal effect; nearly all actives have a fitted effect of over 55% in size
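Cell growth measured by CellTiter-Glo luminescence after a minimum 48 h, 37 C compound exposure with 20 nM CPT in Tdp1-knockout DT40 cells stably expressing hTDP1, seeded 400/well; qHTS titration format.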
ALOX12 inh = ALOX12 (human) lipoxygenase inhibition. Potency, µM (top dose mostly 108 µM), for the others: at the top dose activity change, negative = inhibition, actives largely listed as inhibitors. P18054. 1.1% of 580,000 active. purified 12hLO, xylenol orange hydroperoxide absorbance. AID 1671190; also: potency is read from the fitted curve at half-maximal effect
Target sequence (P18054 whole entry, looked up): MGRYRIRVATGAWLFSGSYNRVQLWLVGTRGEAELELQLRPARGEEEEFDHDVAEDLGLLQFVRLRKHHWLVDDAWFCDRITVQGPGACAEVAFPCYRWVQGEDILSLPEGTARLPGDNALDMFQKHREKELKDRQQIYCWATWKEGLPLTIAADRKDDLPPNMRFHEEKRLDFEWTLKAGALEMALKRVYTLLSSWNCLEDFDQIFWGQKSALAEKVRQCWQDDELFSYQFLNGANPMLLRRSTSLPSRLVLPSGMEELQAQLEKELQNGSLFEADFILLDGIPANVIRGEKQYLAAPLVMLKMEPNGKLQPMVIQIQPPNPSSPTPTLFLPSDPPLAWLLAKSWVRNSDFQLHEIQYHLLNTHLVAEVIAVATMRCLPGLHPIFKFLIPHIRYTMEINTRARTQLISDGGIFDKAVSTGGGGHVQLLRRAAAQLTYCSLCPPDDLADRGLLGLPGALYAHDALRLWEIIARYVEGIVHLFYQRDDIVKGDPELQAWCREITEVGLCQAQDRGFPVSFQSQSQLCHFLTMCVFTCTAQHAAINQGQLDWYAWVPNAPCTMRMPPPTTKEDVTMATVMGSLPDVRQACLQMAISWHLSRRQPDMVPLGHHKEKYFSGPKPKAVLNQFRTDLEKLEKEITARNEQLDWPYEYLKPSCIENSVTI
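Purified human 12hLO (150 nM final) in 25 mM Hepes, 0.01% Triton X-100, pH 7.0 was preincubated 15 min at room temperature with compound. Then 40 uM arachidonic acid was added, 30 min. Hydroperoxide was read by Fe-XO absorbance ratio 573/405 nm.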
HT1080 IDH1KD tx = HT-1080 IDH1 knockdown cell toxicity (counter line); HT-1080 IDH1 knockdown viability, ATP luminescence, 48 h; Potency, µM (highest dose often 46.1 µM), inactives show at the highest dose activity, negative = toxicity, actives largely listed as cytotoxic; 2% of 360,000 active; AID 686971;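 also: potency is read from the fitted curve at half-maximal effect; 0% = DMSO wells and -100% = cell-free medium wells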
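In this qHTS, HT-1080 cells depleted of IDH1 are exposed for 48 h at 37 °C to compound titrations. Toxicity is scored from CellTiter-Glo luminescence, with DMSO as full viability and medium alone as none.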
IL-1B inflam inh = inflammasome signaling inhibition, IL-1 beta readout; THP-1 LPS/ATP IL-1B secretion, AlphaLISA, 16 h; hits give low values; activity change, % at 57.5 µM; 4.7% of 360,000 active; AID 743279; in the data active = activity change below about -50%; inconclusive = mostly about -30% to -49%
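Secreted IL-1B measured by AlphaLISA bead assay after 16 h compound exposure of THP-1 cells; compounds (final up to 57.5 uM) added 1 h before LPS (250 ng/mL) and ATP (1.25 mM) stimulation; lower signal means less secretion.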
TDP1 cell noCPT = qHTS for Inhibitors of human tyrosyl-DNA phosphodiesterase 1 (TDP1): qHTS in cells in absence of CPT; DT40 Tdp1-/- hTDP1 cells, no CPT, ATP luminescence, 48 h; Potency, µM (top dose mostly 46.2 µM), for the others: top-dose activity change, negative = growth inhibition, actives largely listed as inhibitors; 15% of 420,000 active; AID 686978, 2013; also: potency is read from the fitted curve at half-maximal effect; nearly all actives have a fitted effect of over 55% in size
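Readout: luminescence from CellTiter-Glo after 30 min in the dark at RT. Cells: DT40 Tdp1-/- with stable hTDP1, 400/well. Exposure: compounds alone, ≥48 hr, 37 °C.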
* marks the source's active call; other numbers are inactive results; [ ] = dose if it differs, or a comment. This excerpt belongs to a sample that is enriched for hits. Unless noted, calls follow the shape of the dose curve; as a rule, active = well fitted curve in the direction sought with a large enough effect; inconclusive = small, poorly fitted or top-dose-only effect, or another doubt; inactive = no such curve, though single readings can be large; an effect the other way counts as inactive or inconclusive. Unless noted, % is scaled to controls: 0 for no effect and ±100 for the full control effect.

`CCN(Cc1ccccc1)C(=O)Cn1c(=O)oc2cc(S(=O)(=O)N3CCCCCC3)ccc21` gave DT40 TDP1 CPT 16µM*, ALOX12 inh inconclusive and TDP1 cell noCPT 15µM*.
For Cc1cc(C(=O)CSc2nncs2)c(C)n1Cc1ccco1 the results were HT1080-NT tox -2%, DT40 TDP1 CPT -17%, ALOX12 inh 2%, HT1080 IDH1KD tx -1%, IL-1B inflam inh 11 and TDP1 cell noCPT 12µM*.
O=C(/C=C/c1ccccn1)c1cc(Br)ccc1O was read as HT1080-NT tox -4%, DT40 TDP1 CPT 23µM*, ALOX12 inh inconclusive, HT1080 IDH1KD tx 11%, IL-1B inflam inh inconclusive and TDP1 cell noCPT 23µM*.
For COc1cc(NS(C)(=O)=O)ccc1Nc1c2ccccc2nc2ccccc12 the results were HT1080-NT tox 12µM*, DT40 TDP1 CPT 0.21µM*, ALOX12 inh inconclusive, HT1080 IDH1KD tx 16µM*, IL-1B inflam inh -105* and TDP1 cell noCPT 0.13µM*.
For COc1ccc(C2Cn3nnc(C(=O)N4CCN(C(=O)c5ccc(F)cc5)CC4)c3CO2)cc1 (configuration not stated) the results were ALOX12 inh -4%.
For Cc1ccccc1-c1nc(C#N)c(NCCCN2CCOCC2)o1 the results were ALOX12 inh -14%.
Screening CCOc1ccc(C2NC(=O)C(C#N)=C(S)N2c2cccc(C)c2)cc1OC (configuration not stated) returned HT1080-NT tox -1%, DT40 TDP1 CPT inconclusive, ALOX12 inh -8%, HT1080 IDH1KD tx -2%, IL-1B inflam inh 5 and TDP1 cell noCPT inconclusive.
For Cc1nn(-c2ccc(C(C)(C)C)cc2)c(C)c1[C@@H]1C=C[C@@H](NC(=O)NCc2ccccc2)C1 the results were ALOX12 inh -31%[176 µM].
For O=C(CCn1ccn2nc3c(c2c1=O)CCCC3)NC1CCCCCC1 the results were ALOX12 inh 12%.
Screening O=C(CO/N=C/c1ccc(OC(F)F)cc1)NC1CCCCCC1 returned HT1080-NT tox -14%, DT40 TDP1 CPT inconclusive, ALOX12 inh -5%, HT1080 IDH1KD tx -1%, IL-1B inflam inh -57* and TDP1 cell noCPT inconclusive.
`CN(CC(=O)Nc1ccc(N2CCOCC2)cc1)C(=O)CSc1ccc(Br)cc1` gave HT1080-NT tox -2%, DT40 TDP1 CPT inconclusive, ALOX12 inh 457%, HT1080 IDH1KD tx -7%, IL-1B inflam inh 1 and TDP1 cell noCPT 15µM*.
Screening COCCCNc1ncnc2sc3c(c12)CCN(Cc1cccnc1)C3 returned ALOX12 inh 244%.
Cc1ccc(NC(=O)[C@@H]2CCCN2S(=O)(=O)c2ccc(Cl)cc2)cc1 was read as HT1080-NT tox 24%, DT40 TDP1 CPT 21µM*, ALOX12 inh -25%, HT1080 IDH1KD tx -7%, IL-1B inflam inh 4 and TDP1 cell noCPT inconclusive.
`CCCCNS(=O)(=O)c1ccc(NC(=O)Cc2ccc(OC)cc2)cc1` gave HT1080-NT tox -1%, DT40 TDP1 CPT 13µM*, ALOX12 inh 12%, HT1080 IDH1KD tx -9%, IL-1B inflam inh 36 and TDP1 cell noCPT 7.3µM*.
